# Tests used:
# Assay in all cases: DAPPL (digital affinity profiling via proximity ligation, sequencing); 10 mM Tris-HCl pH 7.5, 50 mM NaCl, 1 mM DTT, 4% glycerol, room temperature, 30 min; GST-TFs on glutathione beads, 16-mer random dsDNA library, 0.1% formaldehyde crosslink after washing; high values mean tight binding
# FLI1 = target: T1, FLI1 (Homo sapiens, UniProt Q01543 1-452); details: protein: recombinant; tags: N-terminal GST; dsDNA, one strand shown
# T1 sequence: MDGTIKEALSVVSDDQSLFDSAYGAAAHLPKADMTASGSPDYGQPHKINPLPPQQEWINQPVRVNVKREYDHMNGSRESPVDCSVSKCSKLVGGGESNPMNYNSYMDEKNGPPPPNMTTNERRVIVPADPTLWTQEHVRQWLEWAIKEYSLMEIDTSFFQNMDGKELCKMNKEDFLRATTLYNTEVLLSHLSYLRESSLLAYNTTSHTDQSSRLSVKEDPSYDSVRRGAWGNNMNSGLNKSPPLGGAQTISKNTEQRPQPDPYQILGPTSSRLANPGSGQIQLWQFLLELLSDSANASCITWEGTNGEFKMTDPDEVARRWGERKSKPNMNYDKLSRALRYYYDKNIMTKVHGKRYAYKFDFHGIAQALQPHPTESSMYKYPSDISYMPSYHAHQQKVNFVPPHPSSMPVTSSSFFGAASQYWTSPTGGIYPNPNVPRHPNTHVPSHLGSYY
# In short: (§1)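 Binding signal is given per hexamer as its read frequency for a factor divided by its frequency in the tag-only sample. GST-fused human transcription factors were expressed in yeast, captured on glutathione beads, barcoded with DNA and pooled with that sample, then incubated with 200 nmole of a 16-mer random double-stranded DNA library in Tris/NaCl/DTT/glycerol buffer for 30 min at room temperature. The pools were then washed, crosslinked, proximity-ligated, amplified by PCR and sequenced on an Illumina NextSeq500.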
# ELK1 = target: T2, ELK1 (Homo sapiens, UniProt P19419 1-428); details: protein: recombinant; tags: N-terminal GST; dsDNA, one strand shown
# T2 sequence: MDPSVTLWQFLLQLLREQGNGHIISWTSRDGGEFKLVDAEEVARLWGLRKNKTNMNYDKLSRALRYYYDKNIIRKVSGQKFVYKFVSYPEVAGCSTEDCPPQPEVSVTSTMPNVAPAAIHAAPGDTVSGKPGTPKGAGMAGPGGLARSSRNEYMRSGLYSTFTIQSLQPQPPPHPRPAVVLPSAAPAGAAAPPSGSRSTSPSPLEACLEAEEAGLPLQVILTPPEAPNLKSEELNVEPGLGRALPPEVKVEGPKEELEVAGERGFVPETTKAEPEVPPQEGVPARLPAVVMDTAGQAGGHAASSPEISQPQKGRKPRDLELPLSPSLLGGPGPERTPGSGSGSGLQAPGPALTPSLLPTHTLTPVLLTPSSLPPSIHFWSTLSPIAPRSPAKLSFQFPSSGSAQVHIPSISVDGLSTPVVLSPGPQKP
# In short: as §1
# GABPA = target: T3, GABPA (Homo sapiens, UniProt Q06546 1-454); details: protein: recombinant; tags: N-terminal GST; dsDNA, one strand shown
# T3 sequence: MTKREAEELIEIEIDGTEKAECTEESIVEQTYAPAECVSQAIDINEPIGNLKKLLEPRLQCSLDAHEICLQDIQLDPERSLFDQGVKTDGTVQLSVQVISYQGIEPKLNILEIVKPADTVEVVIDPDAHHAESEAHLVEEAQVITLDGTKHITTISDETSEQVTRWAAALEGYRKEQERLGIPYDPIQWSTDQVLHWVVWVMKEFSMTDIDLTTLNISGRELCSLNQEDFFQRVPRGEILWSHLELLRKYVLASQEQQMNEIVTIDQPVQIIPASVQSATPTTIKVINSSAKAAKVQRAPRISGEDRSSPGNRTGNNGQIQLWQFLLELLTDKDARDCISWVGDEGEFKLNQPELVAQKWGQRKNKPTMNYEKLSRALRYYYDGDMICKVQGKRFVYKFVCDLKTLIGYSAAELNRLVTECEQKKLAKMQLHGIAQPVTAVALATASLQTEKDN
# In short: as §1
# ERG = target: T4, ERG (Homo sapiens, UniProt P11308 1-479); details: protein: recombinant; tags: N-terminal GST; dsDNA, one strand shown
# T4 sequence: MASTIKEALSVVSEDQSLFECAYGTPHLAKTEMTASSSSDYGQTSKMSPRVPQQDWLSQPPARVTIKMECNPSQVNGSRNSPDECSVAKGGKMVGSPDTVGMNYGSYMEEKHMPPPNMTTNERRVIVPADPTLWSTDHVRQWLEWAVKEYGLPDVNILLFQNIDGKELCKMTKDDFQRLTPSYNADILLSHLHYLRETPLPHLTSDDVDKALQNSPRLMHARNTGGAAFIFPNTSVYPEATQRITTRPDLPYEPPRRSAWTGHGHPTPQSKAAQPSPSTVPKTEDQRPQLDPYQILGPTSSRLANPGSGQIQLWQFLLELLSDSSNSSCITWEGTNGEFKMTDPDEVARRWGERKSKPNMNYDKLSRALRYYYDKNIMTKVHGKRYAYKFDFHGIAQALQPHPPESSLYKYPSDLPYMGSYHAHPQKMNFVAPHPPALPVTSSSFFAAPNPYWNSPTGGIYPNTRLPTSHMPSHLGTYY
# In short: as §1
# ELF1 = ELF1 (Homo sapiens, UniProt P32519 1-619); details: protein: recombinant; tags: N-terminal GST; dsDNA, one strand shown
# Chain of ELF1 (P32519 whole entry): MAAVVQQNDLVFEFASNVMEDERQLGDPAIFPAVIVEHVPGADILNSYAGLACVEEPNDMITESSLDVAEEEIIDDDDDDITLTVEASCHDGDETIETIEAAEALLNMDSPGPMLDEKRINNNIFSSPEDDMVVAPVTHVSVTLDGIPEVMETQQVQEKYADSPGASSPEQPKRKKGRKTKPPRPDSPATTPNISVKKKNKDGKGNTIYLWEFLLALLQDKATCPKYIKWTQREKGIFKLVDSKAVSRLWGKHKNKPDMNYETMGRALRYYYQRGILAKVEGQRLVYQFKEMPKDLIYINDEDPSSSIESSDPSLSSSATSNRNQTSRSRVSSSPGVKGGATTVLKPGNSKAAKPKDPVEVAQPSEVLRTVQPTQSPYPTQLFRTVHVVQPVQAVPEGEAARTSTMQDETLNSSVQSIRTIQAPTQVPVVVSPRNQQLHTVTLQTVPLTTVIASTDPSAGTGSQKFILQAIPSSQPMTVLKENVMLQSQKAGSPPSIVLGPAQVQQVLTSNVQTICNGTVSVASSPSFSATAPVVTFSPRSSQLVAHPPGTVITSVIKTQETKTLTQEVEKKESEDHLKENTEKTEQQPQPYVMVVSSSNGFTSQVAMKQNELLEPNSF
# In short: as §1
# EHF = target: T5, EHF (Homo sapiens, UniProt Q9NZC4 1-300); details: protein: recombinant; tags: N-terminal GST; dsDNA, one strand shown
# T5 sequence: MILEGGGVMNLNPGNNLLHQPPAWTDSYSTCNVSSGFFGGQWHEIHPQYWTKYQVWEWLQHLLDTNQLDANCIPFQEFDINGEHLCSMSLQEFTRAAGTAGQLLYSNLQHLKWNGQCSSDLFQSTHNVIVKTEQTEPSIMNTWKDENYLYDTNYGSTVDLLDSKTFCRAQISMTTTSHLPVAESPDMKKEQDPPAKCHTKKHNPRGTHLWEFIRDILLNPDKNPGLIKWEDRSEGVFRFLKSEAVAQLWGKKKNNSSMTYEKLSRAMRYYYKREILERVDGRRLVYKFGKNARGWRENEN
# In short: as §1
# SPI1 = SPI1 (Homo sapiens, UniProt P17947 1-270); details: protein: recombinant; tags: N-terminal GST; dsDNA, one strand shown
# In short: as §1
# SPIB = SPIB (Homo sapiens, UniProt Q01892 1-262); details: protein: recombinant; tags: N-terminal GST; dsDNA, one strand shown
# Chain of SPIB (Q01892 whole entry): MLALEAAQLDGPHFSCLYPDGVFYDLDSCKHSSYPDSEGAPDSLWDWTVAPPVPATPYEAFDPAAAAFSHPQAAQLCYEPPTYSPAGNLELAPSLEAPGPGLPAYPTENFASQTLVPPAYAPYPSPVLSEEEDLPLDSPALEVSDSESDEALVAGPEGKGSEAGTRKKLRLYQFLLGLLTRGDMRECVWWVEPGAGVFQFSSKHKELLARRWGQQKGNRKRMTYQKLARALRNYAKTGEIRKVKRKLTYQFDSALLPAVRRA
# In short: as §1
# ELK3 = target: T6, ELK3 (Homo sapiens, UniProt P41970 1-407); details: protein: recombinant; tags: N-terminal GST; dsDNA, one strand shown
# T6 sequence: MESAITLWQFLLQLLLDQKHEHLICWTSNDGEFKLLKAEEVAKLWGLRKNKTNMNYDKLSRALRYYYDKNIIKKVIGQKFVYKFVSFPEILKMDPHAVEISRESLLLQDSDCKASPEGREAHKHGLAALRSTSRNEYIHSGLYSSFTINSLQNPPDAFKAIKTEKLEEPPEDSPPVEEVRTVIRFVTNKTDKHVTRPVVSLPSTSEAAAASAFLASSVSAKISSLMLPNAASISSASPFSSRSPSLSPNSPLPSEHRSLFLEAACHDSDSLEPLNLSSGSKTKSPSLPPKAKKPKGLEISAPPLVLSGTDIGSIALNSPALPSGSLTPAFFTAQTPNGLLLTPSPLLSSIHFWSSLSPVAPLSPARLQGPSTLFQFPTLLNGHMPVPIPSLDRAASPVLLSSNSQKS
# In short: as §1
# FEV = target: T7, FEV (Homo sapiens, UniProt Q99581 1-238); details: protein: recombinant; tags: N-terminal GST; dsDNA, one strand shown
# T7 sequence: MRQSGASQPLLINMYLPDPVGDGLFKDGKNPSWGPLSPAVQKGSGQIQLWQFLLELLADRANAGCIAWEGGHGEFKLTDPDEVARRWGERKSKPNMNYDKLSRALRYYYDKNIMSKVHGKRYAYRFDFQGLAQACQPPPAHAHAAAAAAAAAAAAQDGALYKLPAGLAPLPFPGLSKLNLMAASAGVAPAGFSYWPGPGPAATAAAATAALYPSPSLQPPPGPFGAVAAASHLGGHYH
# In short: as §1
# ETV5 = ETV5 (Homo sapiens, UniProt P41161 1-510); details: protein: recombinant; tags: N-terminal GST; dsDNA, one strand shown
# Chain of ETV5 (P41161 whole entry): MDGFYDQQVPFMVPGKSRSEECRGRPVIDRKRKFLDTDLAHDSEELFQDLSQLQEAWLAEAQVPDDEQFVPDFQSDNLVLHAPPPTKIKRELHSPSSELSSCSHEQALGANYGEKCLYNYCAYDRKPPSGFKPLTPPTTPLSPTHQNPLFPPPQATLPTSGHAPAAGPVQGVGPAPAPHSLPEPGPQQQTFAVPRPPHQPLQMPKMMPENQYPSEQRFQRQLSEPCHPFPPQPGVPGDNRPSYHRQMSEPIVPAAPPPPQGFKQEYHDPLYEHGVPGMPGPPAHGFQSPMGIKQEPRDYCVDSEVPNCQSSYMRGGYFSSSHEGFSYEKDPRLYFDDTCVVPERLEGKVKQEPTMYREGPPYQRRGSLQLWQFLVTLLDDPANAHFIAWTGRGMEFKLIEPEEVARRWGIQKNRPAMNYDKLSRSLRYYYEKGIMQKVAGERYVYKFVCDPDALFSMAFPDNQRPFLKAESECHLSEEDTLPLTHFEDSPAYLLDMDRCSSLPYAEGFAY
# In short: as §1
# HSF1 = HSF1 (Homo sapiens, UniProt Q00613 1-529); details: protein: recombinant; tags: N-terminal GST; chain copies: 3; dsDNA, one strand shown
# Chain of HSF1 (Q00613 whole entry): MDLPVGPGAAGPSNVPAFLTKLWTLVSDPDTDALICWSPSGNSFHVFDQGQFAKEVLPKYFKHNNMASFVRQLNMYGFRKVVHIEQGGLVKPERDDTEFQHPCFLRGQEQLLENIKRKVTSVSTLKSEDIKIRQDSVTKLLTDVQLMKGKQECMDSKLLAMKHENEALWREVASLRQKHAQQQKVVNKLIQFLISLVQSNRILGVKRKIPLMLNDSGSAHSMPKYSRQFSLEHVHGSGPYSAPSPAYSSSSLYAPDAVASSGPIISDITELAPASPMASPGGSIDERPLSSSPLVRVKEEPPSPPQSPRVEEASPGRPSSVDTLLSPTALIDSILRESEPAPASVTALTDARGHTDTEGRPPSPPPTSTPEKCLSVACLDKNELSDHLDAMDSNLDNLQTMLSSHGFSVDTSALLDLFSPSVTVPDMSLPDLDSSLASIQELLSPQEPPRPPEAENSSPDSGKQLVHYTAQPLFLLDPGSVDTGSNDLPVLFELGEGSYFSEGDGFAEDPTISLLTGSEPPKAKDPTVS
# In short: as §1
# SPIC = target: T8, SPIC (Homo sapiens, UniProt Q8N5J4 1-248); details: protein: recombinant; tags: N-terminal GST; dsDNA, one strand shown
# T8 sequence: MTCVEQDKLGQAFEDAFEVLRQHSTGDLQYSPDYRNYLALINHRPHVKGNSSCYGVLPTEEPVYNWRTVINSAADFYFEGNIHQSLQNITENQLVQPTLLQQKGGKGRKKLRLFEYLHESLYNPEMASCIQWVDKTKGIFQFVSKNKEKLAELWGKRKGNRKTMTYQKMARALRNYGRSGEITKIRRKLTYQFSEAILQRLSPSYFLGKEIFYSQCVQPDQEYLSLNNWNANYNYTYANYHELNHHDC
# In short: as §1
# ELF4 = ELF4 (Homo sapiens, UniProt Q99607 1-663); details: protein: recombinant; tags: N-terminal GST; dsDNA, one strand shown
# Chain of ELF4 (Q99607 whole entry): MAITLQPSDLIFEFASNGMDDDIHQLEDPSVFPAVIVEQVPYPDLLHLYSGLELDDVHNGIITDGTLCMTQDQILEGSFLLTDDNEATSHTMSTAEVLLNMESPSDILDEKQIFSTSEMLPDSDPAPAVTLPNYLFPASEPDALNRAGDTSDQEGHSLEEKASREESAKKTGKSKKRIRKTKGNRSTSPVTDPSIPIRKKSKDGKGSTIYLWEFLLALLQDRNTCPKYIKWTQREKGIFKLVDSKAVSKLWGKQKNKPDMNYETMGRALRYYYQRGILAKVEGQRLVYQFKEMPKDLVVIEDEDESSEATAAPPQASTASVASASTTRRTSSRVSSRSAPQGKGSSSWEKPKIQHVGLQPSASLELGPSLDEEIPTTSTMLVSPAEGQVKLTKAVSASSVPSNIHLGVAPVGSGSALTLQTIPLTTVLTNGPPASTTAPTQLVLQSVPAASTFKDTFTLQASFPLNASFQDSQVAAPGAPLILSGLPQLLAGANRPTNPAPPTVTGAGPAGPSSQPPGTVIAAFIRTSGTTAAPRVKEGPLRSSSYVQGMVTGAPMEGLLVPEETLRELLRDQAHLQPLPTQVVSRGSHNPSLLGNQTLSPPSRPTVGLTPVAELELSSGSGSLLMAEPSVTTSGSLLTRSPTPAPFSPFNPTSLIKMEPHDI
# In short: as §1
# ELK4 = target: T9, ELK4 (Homo sapiens, UniProt P28324-2 1-405); details: protein: recombinant; tags: N-terminal GST; dsDNA, one strand shown
# T9 sequence: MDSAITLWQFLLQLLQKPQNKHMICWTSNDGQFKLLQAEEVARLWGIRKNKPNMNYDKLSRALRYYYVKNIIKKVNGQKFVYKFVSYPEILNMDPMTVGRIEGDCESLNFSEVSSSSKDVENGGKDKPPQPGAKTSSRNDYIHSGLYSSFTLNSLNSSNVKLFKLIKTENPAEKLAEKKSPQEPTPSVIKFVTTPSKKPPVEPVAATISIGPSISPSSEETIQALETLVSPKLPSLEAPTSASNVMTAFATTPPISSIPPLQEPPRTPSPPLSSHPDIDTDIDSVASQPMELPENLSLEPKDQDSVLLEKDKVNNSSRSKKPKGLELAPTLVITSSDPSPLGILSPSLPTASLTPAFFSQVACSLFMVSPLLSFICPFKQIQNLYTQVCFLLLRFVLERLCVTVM
# In short: as §1
# ETV2 = target: T10, ETV2 (Homo sapiens, UniProt O00321 1-342); details: protein: recombinant; tags: N-terminal GST; dsDNA, one strand shown
# T10 sequence: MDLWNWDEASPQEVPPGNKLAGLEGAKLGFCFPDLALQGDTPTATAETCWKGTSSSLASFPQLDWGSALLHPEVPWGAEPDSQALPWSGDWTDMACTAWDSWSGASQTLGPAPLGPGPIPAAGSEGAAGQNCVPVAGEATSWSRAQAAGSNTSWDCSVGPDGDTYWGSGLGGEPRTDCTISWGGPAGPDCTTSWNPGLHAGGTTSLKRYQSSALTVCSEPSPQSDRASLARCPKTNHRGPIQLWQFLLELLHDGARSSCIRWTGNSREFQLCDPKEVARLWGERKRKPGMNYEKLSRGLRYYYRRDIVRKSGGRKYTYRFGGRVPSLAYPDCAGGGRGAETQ
# In short: as §1
# ELF3 = target: T11, ELF3 (Homo sapiens, UniProt P78545 1-371); details: protein: recombinant; tags: N-terminal GST; dsDNA, one strand shown
# T11 sequence: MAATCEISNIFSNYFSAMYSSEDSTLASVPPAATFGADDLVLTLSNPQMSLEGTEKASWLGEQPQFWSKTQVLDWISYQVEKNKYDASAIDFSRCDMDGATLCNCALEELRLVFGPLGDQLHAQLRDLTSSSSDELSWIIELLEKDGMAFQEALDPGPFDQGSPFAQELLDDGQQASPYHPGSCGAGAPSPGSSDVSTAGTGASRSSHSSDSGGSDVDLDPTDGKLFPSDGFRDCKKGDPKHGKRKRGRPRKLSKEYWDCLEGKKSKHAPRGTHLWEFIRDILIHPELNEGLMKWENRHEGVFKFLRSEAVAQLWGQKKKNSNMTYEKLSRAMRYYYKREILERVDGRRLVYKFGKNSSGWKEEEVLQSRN
# In short: as §1
# CRX = CRX (Homo sapiens, UniProt O43186 1-299); details: protein: recombinant; tags: N-terminal GST; dsDNA, one strand shown
# Chain of CRX (O43186 whole entry): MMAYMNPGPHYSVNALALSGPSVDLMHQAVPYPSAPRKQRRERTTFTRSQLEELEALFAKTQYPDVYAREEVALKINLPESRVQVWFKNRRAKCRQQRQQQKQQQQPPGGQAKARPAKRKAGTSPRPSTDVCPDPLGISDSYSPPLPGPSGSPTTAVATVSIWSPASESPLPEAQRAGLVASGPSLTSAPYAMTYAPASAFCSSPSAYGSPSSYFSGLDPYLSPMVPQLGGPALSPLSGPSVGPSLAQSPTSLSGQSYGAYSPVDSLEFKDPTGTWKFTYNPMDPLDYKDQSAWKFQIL
# In short: as §1
# ETV1 = ETV1 (Homo sapiens, UniProt P50549 1-477); details: protein: recombinant; tags: N-terminal GST; dsDNA, one strand shown
# Chain of ETV1 (P50549 whole entry): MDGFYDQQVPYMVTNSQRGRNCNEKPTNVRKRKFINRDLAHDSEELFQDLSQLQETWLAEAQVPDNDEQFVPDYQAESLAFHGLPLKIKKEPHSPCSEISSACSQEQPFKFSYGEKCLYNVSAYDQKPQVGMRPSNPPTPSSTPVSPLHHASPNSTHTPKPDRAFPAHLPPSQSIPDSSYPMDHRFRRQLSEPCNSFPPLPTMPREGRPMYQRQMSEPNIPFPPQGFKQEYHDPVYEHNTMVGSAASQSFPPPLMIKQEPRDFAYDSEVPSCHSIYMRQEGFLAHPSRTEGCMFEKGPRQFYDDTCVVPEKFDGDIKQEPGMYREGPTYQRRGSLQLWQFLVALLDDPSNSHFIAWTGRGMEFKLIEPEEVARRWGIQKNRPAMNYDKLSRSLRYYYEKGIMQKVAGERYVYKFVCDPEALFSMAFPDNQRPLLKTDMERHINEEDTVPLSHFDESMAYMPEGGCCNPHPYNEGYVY
# In short: as §1
sequence,measurement,setting,value
CCCATA,binding signal,FLI1,"1.23 fold enrichment (6-mer frequency, TF over GST control)"
same,binding signal,ELK1,"1.26 fold enrichment (6-mer frequency, TF over GST control)"
same,binding signal,GABPA,"1.33 fold enrichment (6-mer frequency, TF over GST control)"
same,binding signal,ERG,"1.24 fold enrichment (6-mer frequency, TF over GST control)"
same,binding signal,ELF1,"1.21 fold enrichment (6-mer frequency, TF over GST control)"
same,binding signal,EHF,"1.13 fold enrichment (6-mer frequency, TF over GST control)"
same,binding signal,SPI1,"1.18 fold enrichment (6-mer frequency, TF over GST control)"
same,binding signal,SPIB,"1.34 fold enrichment (6-mer frequency, TF over GST control)"
same,binding signal,ELK3,"1.21 fold enrichment (6-mer frequency, TF over GST control)"
same,binding signal,FEV,"1.24 fold enrichment (6-mer frequency, TF over GST control)"
same,binding signal,ETV5,"1.23 fold enrichment (6-mer frequency, TF over GST control)"
same,binding signal,HSF1,"1.14 fold enrichment (6-mer frequency, TF over GST control)"
same,binding signal,SPIC,"1.31 fold enrichment (6-mer frequency, TF over GST control)"
same,binding signal,ELF4,"1.32 fold enrichment (6-mer frequency, TF over GST control)"
same,binding signal,ELK4,"1.06 fold enrichment (6-mer frequency, TF over GST control)"
same,binding signal,ETV2,"1.3 fold enrichment (6-mer frequency, TF over GST control)"
same,binding signal,ELF3,"1.33 fold enrichment (6-mer frequency, TF over GST control)"
same,binding signal,CRX,"1.24 fold enrichment (6-mer frequency, TF over GST control)"
same,binding signal,ETV1,"1.24 fold enrichment (6-mer frequency, TF over GST control)"
